The target of assay [1] is Glucocorticoid receptor (Homo sapiens) (UniProt P04150). As to the kind of experiment: ATG_GR_TRANS: Attagene TRANS-FACTORIAL HepG2 Assay for human Glucocorticoid Receptor (GR) (AID 2282978; active = hit-call score of the fitted dose curve at least 0.9, where 1 is the maximum;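 note: activators score as hits since higher reporter transcript over DMSO is fitted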). The settings on record: HepG2 Attagene TRANS GR reporter, mRNA transcription. The procedure, abridged: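 Multiplexed TRANS reporter system, HepG2; 24 h exposure; RNA → oligo(dT) RT → reporter-specific PCR → 6-FAM primer extension → HpaI cut → CE fluorescence. Gain-of-signal vs DMSO.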

For assay [2], the target named is Bile acid receptor (Homo sapiens) (UniProt Q96RI1). Kind of assay: ATG_FXR_TRANS: Attagene TRANS-FACTORIAL HepG2 Assay for Farnesoid X Receptor (FXR) (AID 2282979; active = hit-call score of the fitted dose curve at least 0.9, where 1 is the maximum;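 note: hits raise reporter mRNA above DMSO so AC50 marks FXR activation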). The settings on record: HepG2 Attagene TRANS FXR-GAL4 reporter transcription. The procedure, abridged:
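Reporter transcripts from transfected HepG2 cells were measured 24 h after dosing, using RT-PCR with capillary electrophoresis of 6-FAM-labelled fragments. The read-out reflects activity of exogenous FXR-Gal4 chimera on GAL4-UAS units, with induction relative to DMSO.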

The target in assay [3] is Oxysterols receptor LXR-alpha (Homo sapiens) (UniProt Q13133). Kind of assay: ATG_LXRa_TRANS: Attagene TRANS-FACTORIAL HepG2 Assay for human Liver X Receptor alpha (LXRa) (AID 2282980; active = hit-call score of the fitted dose curve at least 0.9, where 1 is the maximum). Particulars: HepG2 Attagene TRANS reporter, LXRa transactivation. A digest of the protocol:
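Chemical-induced reporter mRNA measured by RT-PCR with fluorescent labelling and capillary electrophoresis after 24 h dosing of transiently transfected HepG2 cells expressing exogenous NR-Gal4 chimeras; increases scored against DMSO baseline.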

Assay [4] deals with Oxysterols receptor LXR-beta (Homo sapiens) (UniProt P55055). As to the kind of experiment: ATG_LXRb_TRANS: Attagene TRANS-FACTORIAL HepG2 Assay for human Liver X Receptor beta (LXRb) (AID 2282981; active = hit-call score of the fitted dose curve at least 0.9, where 1 is the maximum). Particulars: HepG2 Attagene TRANS GAL4-LXRb reporter, mRNA. A digest of the protocol:
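HepG2 cells transiently transfected with GAL4-UAS reporter units for chimeric NR-Gal4 proteins, dosed for 24 h. Reporter transcripts measured by RT-PCR and capillary electrophoresis; gain-of-signal fitting relative to DMSO.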

For assay [5], the target named is Hepatocyte nuclear factor 4-alpha (Homo sapiens) (UniProt P41235). Kind of assay: ATG_HNF4a_TRANS: Attagene TRANS-FACTORIAL HepG2 Assay for human Hepatocyte Nuclear Factor 4 alpha (HNF4a) (AID 2282982; active = hit-call score of the fitted dose curve at least 0.9, where 1 is the maximum). Particulars: HepG2 HNF4a transactivation reporter, mRNA readout. The procedure, abridged: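 HepG2 cells transiently transfected with HNF4a-Gal4 chimera and GAL4-UAS reporter units, dosed for 24 h. Reporter mRNA measured by RT-PCR, fluorescent primer extension and capillary electrophoresis; gain-of-signal fitted relative to DMSO.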

Assay [6] deals with Nuclear receptor subfamily 4 group A member 2 (Homo sapiens) (UniProt P43354). Kind of assay: ATG_NURR1_TRANS: Attagene TRANS-FACTORIAL HepG2 Assay for human Nuclear Receptor Related Protein 1 (NURR1) (AID 2282985; active = hit-call score of the fitted dose curve at least 0.9, where 1 is the maximum). Particulars: HepG2 Attagene TRANS reporter, mRNA readout. A digest of the protocol: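 HepG2 cells transiently transfected with NURR1-Gal4 chimera and GAL4-UAS reporter units; after 24 hr compound exposure, reporter mRNA quantified by RT-PCR and capillary electrophoresis; gain of signal fitted against DMSO.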

The target in assay [7] is Transcriptional activator Myb (Homo sapiens) (UniProt P10242). Kind of assay: ATG_Myb_CIS: Attagene CIS-FACTORIAL HepG2 Assay for human Myeloblastosis (Myb) Proto-Oncogene Transcription Factor (AID 2282986). The settings on record: HepG2 Attagene CIS-FACTORIAL Myb reporter transcription; actives raise or lower the signal. The procedure, abridged: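 Endogenous transcription factor activity at a Myb-responsive cis element is reported in human liver HepG2 cells after 24 h chemical treatment. Reporter mRNA is detected by RT-PCR and capillary electrophoresis fluorescence, with DMSO as baseline.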

Assay [8] has as its target Nuclear respiratory factor 1 (Homo sapiens) (UniProt Q16656). Kind of assay: ATG_NRF1_CIS: Attagene CIS-FACTORIAL HepG2 Assay for human Nuclear Respiratory Factor 1 (NRF1) Orphan Gene (AID 2282987). Particulars: HepG2 NRF1 cis-element reporter, Attagene multiplex; actives raise or lower the signal. A digest of the protocol:
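Human hepatoma HepG2 cells carrying transfected promoter-regulated reporter units were incubated with test chemicals for 24 h. Reporter transcripts were measured by RT-PCR plus capillary electrophoresis, and endpoints derived by bidirectional fitting with DMSO as baseline.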

A short description of assay [9]: ATG_NFI_CIS: Attagene CIS-FACTORIAL HepG2 Assay for human Nuclear Factor I (NFI) (AID 2282989). Particulars: HepG2 cis-regulatory reporter, NFI response element transcription; actives raise or lower the signal. A digest of the protocol:
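Transfected HepG2 liver cells, exposed 24 h, supplied total RNA for oligo(dT) reverse transcription and reporter-specific PCR. Labelled, HpaI-cut fragments were sized by capillary electrophoresis; DMSO set the baseline for bidirectional fitting.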

Assay [10] deals with Myc proto-oncogene protein (Homo sapiens) (UniProt P01106). Kind of assay: ATG_Myc_CIS: Attagene CIS-FACTORIAL HepG2 Assay for human Myelocytomatosis (Myc) Proto-Oncogene Transcription Factor (AID 2282990). Particulars: HepG2, Attagene cis-reporter transcription factor activity; actives raise or lower the signal. A digest of the protocol: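 Fluorescence intensity of reporter-specific cDNA fragments, separated by capillary electrophoresis, gives the signal. Transfected HepG2 cells carrying cis-promoter reporter constructs are incubated with compound for 24 h; DMSO serves as baseline.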

Assay [11] can be described thus: ATG_NF_kB_CIS: Attagene CIS-FACTORIAL HepG2 Assay for human Nuclear Factor Kappa B (NF-kB) (AID 2282991). Particulars: HepG2 Attagene cis-factorial NF-kB reporter mRNA; actives raise or lower the signal. A digest of the protocol:
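Multiplexed cis-reporter assay in transiently transfected HepG2. 24 h treatment; RNA isolated, RT-PCR, labelled fragments resolved by CE. DMSO baseline.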

The nature of assay [12]: ATG_NRF2_ARE_CIS: Attagene CIS-FACTORIAL HepG2 Assay for human Nuclear Factor Erythroid 2 Related Factor 2 (NFR2) response to Antioxidant Response Elements (ARE) (AID 2282992).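 For AC50: reporter mRNA level measured by RT-PCR and capillary electrophoresis fluorescence.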 Particulars: HepG2 Attagene ARE/NRF2 reporter, transcription factor activity; actives raise or lower the signal. The procedure, abridged:
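HepG2 cells transiently transfected with multiplexed cis-regulated reporter transcription units measure endogenous transcription factor activity. Reporter mRNA at 24 h is quantified by RT-PCR, fluorescent labelling and capillary electrophoresis, with bidirectional fitting relative to DMSO.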

Assay [13] in a line: ATG_Oct_MLP_CIS: Attagene CIS-FACTORIAL HepG2 Assay for human Octamer-Binding Transcription Factor (Oct) (AID 2282993). The settings on record: HepG2 Attagene cis-factorial Oct reporter, mRNA; actives raise or lower the signal. A digest of the protocol: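 Using HepG2 cells bearing transfected cis-reporter constructs, mRNA induction was read after 24 h by fluorescent RT-PCR and capillary electrophoresis, with DMSO defining baseline for gain- or loss-of-signal fits.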

The target of assay [14] is Cellular tumor antigen p53 (Homo sapiens) (UniProt P04637). As to the kind of experiment: ATG_p53_CIS: Attagene CIS-FACTORIAL HepG2 Assay for human p53 Transcription Factor (AID 2282994). Particulars: HepG2 p53 cis-element reporter, Attagene mRNA; actives raise or lower the signal. The procedure, abridged:
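HepG2 cells transiently transfected with multiplexed cis-regulated reporter transcription units read endogenous TF activity. After 24 h compound exposure, reporter mRNA was quantified by RT-PCR, fluorescent labelling, HpaI digestion and capillary electrophoresis; bidirectional fits versus DMSO baseline.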

Assay [15] is described as follows: BSK_3C_TissueFactor: BioMAP Diversity Plus: 3C Assay for Tissue Factor Biomarker Activity (AID 2282997). Particulars: BioMAP 3C HUVEC, tissue factor biomarker readout; actives raise or lower the signal. The procedure, abridged: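 Dosing of human umbilical vein endothelial cells preceded a 24 h incubation. Tissue Factor was then read by ELISA, with increases and decreases both scored relative to DMSO controls.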

A short description of assay [16]: BSK_3C_uPAR: BioMAP Diversity Plus: 3C Assay for Urokinase-type plasminogen activator receptor (uPAR) Biomarker Activity (AID 2282998). Particulars: BioMAP 3C HUVEC, uPAR biomarker ELISA; actives raise or lower the signal. The procedure, abridged:
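In this endothelial cell-based assay, human umbilical vein primary cells were treated with chemicals and harvested at 24 h. uPAR was quantified using ELISA, with gains or losses fitted relative to DMSO controls.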
In general terms: An ELISA detects its analyte on a solid surface through an enzyme-linked reagent.

Assay [17] is described as follows: BSK_3C_VCAM1: BioMAP Diversity Plus: 3C Assay for Vascular cell adhesion molecule 1 (VCAM1) Biomarker Activity (AID 2282999). Particulars: BioMAP 3C HUVEC, VCAM1 ELISA, cytokine-stimulated; actives raise or lower the signal. A digest of the protocol: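 Human umbilical vein endothelial cells (3C system), biomarker read by ELISA 24 h after dosing; bidirectional fit against DMSO baseline. Cytotoxicity tracked by SRB total-protein staining in parallel cultures at biomarker time.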

Assay [18] can be described thus: ATG_Hpa5_TRANS: Attagene TRANS-FACTORIAL HepG2 Assay for human GAL4-Hpa5 Hepatocyte Transcription Factor Basal Promoter (AID 2282975; active = hit-call score of the fitted dose curve at least 0.9, where 1 is the maximum;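 note: hits are increases in reporter mRNA over DMSO baseline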). The settings on record: HepG2 Attagene GAL4-Hpa5 transcription reporter. A digest of the protocol:
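Basal-promoter GAL4 background control within the HepG2 trans-factorial panel of transiently transfected reporter units. Reporter mRNA is measured 24 h after dosing by RT-PCR and capillary electrophoresis, fitted for gain of signal versus DMSO.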

Assay [19] is described as follows: ATG_M_32_TRANS: Attagene TRANS-FACTORIAL HepG2 Assay for M32 Transcription Factor (Internal Marker) (AID 2282984; active = hit-call score of the fitted dose curve at least 0.9, where 1 is the maximum). Particulars: HepG2 Attagene TRANS M32 internal marker reporter. The procedure, abridged: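 HepG2 cells transiently transfected with GAL4-UAS reporter units, dosed for 24 hours. Reporter mRNA quantified by RT-PCR, 6-FAM labelling, HpaI digestion and capillary electrophoresis; internal-marker signal fitted upward relative to DMSO.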

Records with an inconclusive call do not appear. Active and inactive are the calls of the source. Rule for the calls, unless noted: active = hit-call score of the fitted dose curve at least 0.9, where 1 is the maximum; inactive = score below 0.9.

Data on five compounds can be found in PubChem BioAssay (EPA / NIEHS).

Sequence of Oxysterols receptor LXR-beta (Homo sapiens) (P55055 whole entry, looked up, the tested form may be a part): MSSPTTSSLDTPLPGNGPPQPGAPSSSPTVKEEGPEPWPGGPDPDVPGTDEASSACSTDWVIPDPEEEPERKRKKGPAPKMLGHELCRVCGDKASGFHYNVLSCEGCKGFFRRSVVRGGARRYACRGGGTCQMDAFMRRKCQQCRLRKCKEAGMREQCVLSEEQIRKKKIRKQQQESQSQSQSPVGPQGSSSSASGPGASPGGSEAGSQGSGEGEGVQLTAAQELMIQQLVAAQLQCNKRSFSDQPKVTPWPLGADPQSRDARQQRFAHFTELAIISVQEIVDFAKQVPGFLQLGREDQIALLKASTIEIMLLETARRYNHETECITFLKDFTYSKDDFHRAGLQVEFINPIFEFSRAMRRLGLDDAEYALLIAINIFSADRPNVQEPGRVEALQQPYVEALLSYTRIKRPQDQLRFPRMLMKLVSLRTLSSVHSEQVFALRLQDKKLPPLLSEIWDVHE
Sequence of Oxysterols receptor LXR-alpha (Homo sapiens) (Q13133 whole entry, looked up, the tested form may be a part): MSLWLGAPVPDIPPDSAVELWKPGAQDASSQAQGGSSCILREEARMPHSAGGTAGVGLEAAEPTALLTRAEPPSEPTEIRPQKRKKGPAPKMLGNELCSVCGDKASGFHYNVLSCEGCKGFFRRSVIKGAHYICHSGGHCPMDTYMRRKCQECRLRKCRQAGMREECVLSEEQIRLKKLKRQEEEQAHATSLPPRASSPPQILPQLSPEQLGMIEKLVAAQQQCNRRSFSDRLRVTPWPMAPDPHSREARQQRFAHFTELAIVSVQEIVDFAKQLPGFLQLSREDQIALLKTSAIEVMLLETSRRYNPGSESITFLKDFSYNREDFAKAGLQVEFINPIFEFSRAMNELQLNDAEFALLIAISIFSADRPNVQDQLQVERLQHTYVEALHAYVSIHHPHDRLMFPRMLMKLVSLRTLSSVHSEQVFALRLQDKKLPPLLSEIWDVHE
Sequence of Nuclear respiratory factor 1 (Homo sapiens) (Q16656 whole entry, looked up): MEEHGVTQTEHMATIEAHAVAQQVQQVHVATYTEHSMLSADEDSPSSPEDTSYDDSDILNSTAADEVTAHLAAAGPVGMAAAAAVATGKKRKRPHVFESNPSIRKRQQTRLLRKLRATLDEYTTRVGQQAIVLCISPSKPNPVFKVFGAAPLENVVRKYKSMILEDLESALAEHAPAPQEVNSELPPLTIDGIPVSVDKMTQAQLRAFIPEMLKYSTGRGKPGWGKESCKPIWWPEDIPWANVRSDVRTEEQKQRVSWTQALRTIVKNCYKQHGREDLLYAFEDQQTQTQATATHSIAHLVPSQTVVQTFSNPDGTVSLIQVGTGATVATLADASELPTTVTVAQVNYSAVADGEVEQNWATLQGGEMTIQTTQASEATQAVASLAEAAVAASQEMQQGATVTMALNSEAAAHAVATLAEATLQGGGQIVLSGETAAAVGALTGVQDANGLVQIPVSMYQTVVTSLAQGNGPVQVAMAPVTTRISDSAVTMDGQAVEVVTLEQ
Sequence of Nuclear receptor subfamily 4 group A member 2 (Homo sapiens) (P43354 whole entry, looked up, the tested form may be a part): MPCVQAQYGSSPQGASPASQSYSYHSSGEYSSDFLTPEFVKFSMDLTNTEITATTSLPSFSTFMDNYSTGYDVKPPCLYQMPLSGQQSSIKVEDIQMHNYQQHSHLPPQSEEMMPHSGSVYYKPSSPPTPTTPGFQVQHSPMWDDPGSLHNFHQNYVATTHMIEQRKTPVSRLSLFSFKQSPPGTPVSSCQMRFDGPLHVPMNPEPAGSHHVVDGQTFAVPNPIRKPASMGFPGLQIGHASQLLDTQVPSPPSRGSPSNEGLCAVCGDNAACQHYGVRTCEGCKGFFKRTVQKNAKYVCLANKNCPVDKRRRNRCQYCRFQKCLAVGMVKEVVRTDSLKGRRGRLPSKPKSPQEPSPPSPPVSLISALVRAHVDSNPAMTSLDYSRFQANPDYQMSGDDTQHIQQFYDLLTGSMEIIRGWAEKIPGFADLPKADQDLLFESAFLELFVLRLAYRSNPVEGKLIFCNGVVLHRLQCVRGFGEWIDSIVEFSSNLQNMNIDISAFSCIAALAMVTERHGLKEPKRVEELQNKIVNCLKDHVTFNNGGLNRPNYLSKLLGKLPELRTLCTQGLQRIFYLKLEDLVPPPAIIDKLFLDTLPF
Sequence of Transcriptional activator Myb (Homo sapiens) (P10242 whole entry, looked up): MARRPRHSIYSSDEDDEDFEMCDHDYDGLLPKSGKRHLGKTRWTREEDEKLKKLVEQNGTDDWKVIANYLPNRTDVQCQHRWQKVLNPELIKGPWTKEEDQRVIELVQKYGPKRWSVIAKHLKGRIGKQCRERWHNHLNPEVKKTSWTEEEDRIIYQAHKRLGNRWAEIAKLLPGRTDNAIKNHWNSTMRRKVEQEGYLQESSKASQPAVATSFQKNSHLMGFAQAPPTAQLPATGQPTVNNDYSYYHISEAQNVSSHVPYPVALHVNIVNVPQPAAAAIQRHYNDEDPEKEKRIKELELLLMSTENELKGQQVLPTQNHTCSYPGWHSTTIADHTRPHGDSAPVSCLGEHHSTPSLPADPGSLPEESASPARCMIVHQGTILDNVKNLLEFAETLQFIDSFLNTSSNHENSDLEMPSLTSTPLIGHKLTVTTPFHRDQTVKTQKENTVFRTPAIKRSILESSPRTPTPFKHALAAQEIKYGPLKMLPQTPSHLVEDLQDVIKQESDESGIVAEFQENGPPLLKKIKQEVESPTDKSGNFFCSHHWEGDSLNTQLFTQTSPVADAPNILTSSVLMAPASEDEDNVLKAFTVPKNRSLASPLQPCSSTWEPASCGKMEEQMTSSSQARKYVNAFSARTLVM
Sequence of Myc proto-oncogene protein (Homo sapiens) (P01106 whole entry, looked up, the tested form may be a part): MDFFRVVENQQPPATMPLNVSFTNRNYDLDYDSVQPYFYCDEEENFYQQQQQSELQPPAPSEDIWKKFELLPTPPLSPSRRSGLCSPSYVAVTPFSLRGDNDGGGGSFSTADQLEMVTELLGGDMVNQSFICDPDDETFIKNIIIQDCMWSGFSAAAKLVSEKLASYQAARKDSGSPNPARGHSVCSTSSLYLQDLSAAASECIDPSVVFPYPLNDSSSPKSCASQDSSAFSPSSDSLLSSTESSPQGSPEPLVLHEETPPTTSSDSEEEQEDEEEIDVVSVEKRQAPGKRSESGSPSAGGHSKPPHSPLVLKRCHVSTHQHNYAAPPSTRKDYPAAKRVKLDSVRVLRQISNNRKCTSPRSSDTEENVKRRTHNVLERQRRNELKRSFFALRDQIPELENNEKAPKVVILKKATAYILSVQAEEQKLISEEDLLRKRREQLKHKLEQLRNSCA
Sequence of Cellular tumor antigen p53 (Homo sapiens) (P04637 whole entry, looked up): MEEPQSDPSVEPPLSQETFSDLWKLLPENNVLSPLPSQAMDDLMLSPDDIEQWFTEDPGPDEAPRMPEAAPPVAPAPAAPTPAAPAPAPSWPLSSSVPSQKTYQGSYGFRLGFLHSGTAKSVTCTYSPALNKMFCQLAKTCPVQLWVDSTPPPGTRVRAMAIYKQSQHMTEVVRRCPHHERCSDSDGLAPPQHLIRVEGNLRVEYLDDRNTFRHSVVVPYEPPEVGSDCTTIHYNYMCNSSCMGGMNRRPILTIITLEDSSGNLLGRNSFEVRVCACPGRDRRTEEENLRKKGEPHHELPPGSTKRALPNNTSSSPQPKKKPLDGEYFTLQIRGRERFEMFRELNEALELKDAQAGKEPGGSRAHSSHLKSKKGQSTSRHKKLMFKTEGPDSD
Sequence of Hepatocyte nuclear factor 4-alpha (Homo sapiens) (P41235 whole entry, looked up, the tested form may be a part): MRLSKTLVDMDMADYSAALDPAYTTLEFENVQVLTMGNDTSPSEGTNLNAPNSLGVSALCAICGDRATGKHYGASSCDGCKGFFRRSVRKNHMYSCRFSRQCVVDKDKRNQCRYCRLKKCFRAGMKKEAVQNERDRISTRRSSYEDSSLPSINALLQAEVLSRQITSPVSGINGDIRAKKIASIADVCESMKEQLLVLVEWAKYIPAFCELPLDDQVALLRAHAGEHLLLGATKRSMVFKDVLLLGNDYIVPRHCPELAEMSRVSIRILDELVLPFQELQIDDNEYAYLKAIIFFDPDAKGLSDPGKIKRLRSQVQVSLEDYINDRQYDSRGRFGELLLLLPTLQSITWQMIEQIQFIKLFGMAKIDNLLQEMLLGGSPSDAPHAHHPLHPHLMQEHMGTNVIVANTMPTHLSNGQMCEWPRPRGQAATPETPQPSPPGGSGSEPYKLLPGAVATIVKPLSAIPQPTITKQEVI
Sequence of Glucocorticoid receptor (Homo sapiens) (P04150 whole entry, looked up): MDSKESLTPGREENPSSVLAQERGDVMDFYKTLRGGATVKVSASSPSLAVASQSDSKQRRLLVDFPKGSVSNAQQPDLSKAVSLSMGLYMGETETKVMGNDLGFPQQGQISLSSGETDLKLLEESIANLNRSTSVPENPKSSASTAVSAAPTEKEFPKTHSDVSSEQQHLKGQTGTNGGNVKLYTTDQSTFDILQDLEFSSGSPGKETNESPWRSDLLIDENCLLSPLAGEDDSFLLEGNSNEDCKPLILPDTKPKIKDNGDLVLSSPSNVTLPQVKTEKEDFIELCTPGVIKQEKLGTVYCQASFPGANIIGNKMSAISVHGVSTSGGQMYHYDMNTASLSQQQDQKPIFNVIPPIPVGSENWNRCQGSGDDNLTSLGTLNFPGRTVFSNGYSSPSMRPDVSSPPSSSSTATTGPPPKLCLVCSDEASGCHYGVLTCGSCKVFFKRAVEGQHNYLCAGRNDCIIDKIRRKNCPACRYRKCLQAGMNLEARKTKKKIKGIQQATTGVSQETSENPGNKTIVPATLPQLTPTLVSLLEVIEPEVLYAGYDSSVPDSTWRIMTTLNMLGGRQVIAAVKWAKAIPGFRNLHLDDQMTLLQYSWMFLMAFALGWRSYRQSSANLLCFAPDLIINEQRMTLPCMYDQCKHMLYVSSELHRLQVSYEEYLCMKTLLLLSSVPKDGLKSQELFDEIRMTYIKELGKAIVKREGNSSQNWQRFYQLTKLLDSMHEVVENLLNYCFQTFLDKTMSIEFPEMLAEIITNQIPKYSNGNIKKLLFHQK

What is called AC50 is the midpoint of the concentration-response curve, whichever way the signal moves. `CCCCOCN(C(=O)CCl)c1c(CC)cccc1CC`: the outcome in assay [1], in assay [2], in [3], in assay [4], in assay [5] and in [6] was inactive. The compound was classed as inactive in assay [7], in assay [8], in [9], in assay [10], in assay [11] and in assay [13]. The call in assay [14] was inactive. For the same compound, the AC50 in [12] is 0.547 µM (active); in assay [15], 16 µM (active); in assay [16], 31.2 µM (active); in assay [17], 27.4 µM (active).
For `COCC(C)N(C(=O)CCl)c1c(C)csc1C` (stereo not drawn), the call in [4], in assay [6], in [7], in [8], in [9] and in assay [10] was inactive. For the same compound, the compound was called inactive in assay [11], in assay [13], in assay [14], in assay [15], in [16] and in assay [17]. Further, the concentration at half-maximal activity (AC50) in assay [12] was 2.31 µM (active).
On to `COP(=O)(OC)O/C(C)=C/C(=O)N(C)C`, for which the call in assay [18], in [3], in assay [4], in assay [6], in [7] and in [8] was inactive. The outcome in [9], in [10], in assay [11], in [12], in assay [13] and in assay [14] was inactive. Also, the outcome in assay [15], in assay [16] and in [17] was inactive.
With `CC(C)Nc1nc(Cl)nc(NC(C)C)n1`, the outcome in [18], in [3], in assay [4], in assay [5], in assay [19] and in [6] was inactive. For the same compound, the result in assay [7], in assay [8], in [9], in assay [10], in assay [12] and in assay [13] was inactive. In addition, the result in assay [14], in assay [15], in assay [16] and in assay [17] was inactive.
`CN/C(=N\[N+](=O)[O-])NCc1cnc(Cl)s1`: the compound was called inactive in [3], in assay [4], in assay [7], in assay [8], in assay [9] and in assay [10]. Further, the compound was called inactive in assay [12], in assay [13], in assay [14], in assay [15], in [16] and in [17].
